Activity calls are given as the source filed them. Unless noted, how the calls were made is not given here.
Columns and labels:
[1] = A549 cell viability effects, profiling panel, calcein-AM fluorescence, 48 h, basal (AID 1162); details: higher = more signal; further: test concentration not given here
[2] = adipocyte viability effects, profiling panel, cell-based, 3T3-L1 adipocytes, calcein-AM fluorescence, 48 h, basal (AID 1163); details: 3T3-L1 adipocytes viability, higher = more signal; further: test concentration not given here
[3] = HepG2 cell viability effects, profiling panel, calcein-AM fluorescence, 48 h, basal (AID 1164); details: higher = more signal; further: test concentration not given here
[4] = MM1S cell viability effects, profiling panel, calcein-AM fluorescence, 48 h, basal (AID 1165); details: higher = more signal;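 further: viability of MM1S multiple myeloma cells under basal unstimulated conditions; test concentration not given here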
[5] = basal RPMI8226 viability, no added stimulus, profiling panel, cell-based, calcein-AM fluorescence, 48 h, PK04 Diversity Set (AID 1166); details: RPMI8226 myeloma viability, higher = more signal;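 further: cells grown under basal conditions without added stimulus; test concentration not given here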
[6] = basal HepG2 mitochondrial membrane potential changes, profiling panel, cell-based, JC-1 fluorescence, 24 h, 100 nL compound (AID 1167); details: higher = more signal; further: test concentration not given here
[7] = basal 3T3-L1 adipocyte mitochondrial potential changes, profiling panel, cell-based, JC-1 fluorescence, 3T3-L1 adipocytes, 24 h, 100 nL compound (AID 1168); details: JC-1 mitochondrial fluorescence, higher = more signal, called active from +8 up or from −8 down; further: test concentration not given here
[8] = basal RPMI8226 mitochondrial membrane potential changes, profiling panel, cell-based, JC-1 fluorescence, 24 h, 100 nL compound (AID 1169); details: RPMI8226 myeloma, JC-1 mitochondrial potential fluorescence, higher = more signal; further: test concentration not given here
[9] = basal MM1S mitochondrial membrane potential changes, profiling panel, cell-based, JC-1 fluorescence, 24 h, 100 nL compound (AID 1170); details: higher = more signal; further: test concentration not given here
[10] = A549 lung cancer cell viability effects, profiling panel, resazurin fluorescence, 24 h, PK04 Diversity Set (AID 1171); details: higher = more signal, called active from +8 up or from −8 down; further: test concentration not given here
[11] = HepG2 liver cancer cell viability effects, profiling panel, resazurin fluorescence, 24 h, PK04 Diversity Set (AID 1172); details: higher = more signal; further: test concentration not given here
[12] = basal S. cerevisiae growth modulation, no modifier, primary screen, OD600, strain BY4716, 24 h, basal condition (AID 1173); details: OD600, 24 h, higher = more signal, called active from +8 up or from −8 down
[13] = MM1S myeloma cell viability, profiling panel, resazurin fluorescence, basal, 24 h, PK04 Diversity Set (AID 1174); details: higher = more signal, called active from +8 up or from −8 down;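 further: MM1S multiple myeloma cell line; test concentration not given here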
[14] = biological target: Dihydroorotate dehydrogenase (quinone), mitochondrial (Plasmodium falciparum (isolate 3D7)) (UniProt Q08210); assay: PfDHODH enzyme inhibitors, primary screen, biochemical, C-terminal His tag, absorbance 600 nm (AID 1175); details: DCIP absorbance 600 nm, higher = more signal, called active from +8 up or from −8 down;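 further: recombinant parasite enzyme with a five histidine tag at its C terminus; test concentration not given here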
Dihydroorotate dehydrogenase (quinone), mitochondrial (Plasmodium falciparum (isolate 3D7)), sequence (Q08210 whole entry, looked up): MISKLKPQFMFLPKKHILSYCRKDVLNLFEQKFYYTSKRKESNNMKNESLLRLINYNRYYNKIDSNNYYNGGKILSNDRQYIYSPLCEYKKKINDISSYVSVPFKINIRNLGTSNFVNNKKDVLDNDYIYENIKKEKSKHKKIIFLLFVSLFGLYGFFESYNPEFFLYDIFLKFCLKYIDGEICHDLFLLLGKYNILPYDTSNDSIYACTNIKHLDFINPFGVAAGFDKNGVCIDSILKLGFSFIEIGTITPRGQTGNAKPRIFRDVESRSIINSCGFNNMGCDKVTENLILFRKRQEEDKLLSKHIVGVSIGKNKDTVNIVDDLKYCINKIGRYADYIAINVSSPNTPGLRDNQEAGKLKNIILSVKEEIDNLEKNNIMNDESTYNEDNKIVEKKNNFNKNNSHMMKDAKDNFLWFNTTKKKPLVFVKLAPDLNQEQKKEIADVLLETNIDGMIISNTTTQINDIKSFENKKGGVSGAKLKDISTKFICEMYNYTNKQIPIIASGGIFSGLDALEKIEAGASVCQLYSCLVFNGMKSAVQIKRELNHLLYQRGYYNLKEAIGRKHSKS

[15] = P. aeruginosa biofilm formation inhibitors, primary screen, strain PAO1, LB-PBS medium, absorbance 600 nm (AID 1176); further: test concentration not given here; details: P. aeruginosa PAO1 growth/biofilm, A600, 12 h; higher = more signal
[16] = S. cerevisiae RM11-1a growth modifiers, primary screen, strain RM11-1a, OD600, basal, 24 h (AID 1177); details: OD600, 24 h, higher = more signal, called active from +8 up or from −8 down;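 further: cultures grown under basal conditions with no added stressor; test concentration not given here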
[17] = E. coli acrAB mutant growth effects, primary screen, E. coli filamentation inducers, strain DRC39, OD650, 24 h (AID 1178); details: higher = more signal, called active from +8 up or from −8 down;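 further: growth measured as culture turbidity by optical density at 650 nm; test concentration not given here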
[18] = E. coli acrAB mutant growth effects, primary screen, E. coli filamentation inducers, strain DRC39, OD650, 48 h (AID 1179);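 further: screen aims at cell division blockers that make cells filament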; details: E. coli DRC39 delta-acrAB growth, higher = more signal, called active from +8 up or from −8 down
[19] = RPMI8226 myeloma cell viability, profiling panel, resazurin fluorescence, basal, 24 h, PK04 Diversity Set (AID 1180); details: higher = more signal;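 further: RPMI8826 multiple myeloma cell line at 5000 cells per well; test concentration not given here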
[20] = biological target: E3 ubiquitin-protein ligase XIAP (Homo sapiens) (UniProt P98170); assay: XIAP binders, primary screen, biophysical, small-molecule microarray, fluorescence 635 nm (AID 1181); details: small-molecule microarray binding, higher = more signal;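 further: score merges 667 nm emission and signal to noise over triplicate slides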
E3 ubiquitin-protein ligase XIAP (Homo sapiens), sequence (P98170 whole entry, looked up): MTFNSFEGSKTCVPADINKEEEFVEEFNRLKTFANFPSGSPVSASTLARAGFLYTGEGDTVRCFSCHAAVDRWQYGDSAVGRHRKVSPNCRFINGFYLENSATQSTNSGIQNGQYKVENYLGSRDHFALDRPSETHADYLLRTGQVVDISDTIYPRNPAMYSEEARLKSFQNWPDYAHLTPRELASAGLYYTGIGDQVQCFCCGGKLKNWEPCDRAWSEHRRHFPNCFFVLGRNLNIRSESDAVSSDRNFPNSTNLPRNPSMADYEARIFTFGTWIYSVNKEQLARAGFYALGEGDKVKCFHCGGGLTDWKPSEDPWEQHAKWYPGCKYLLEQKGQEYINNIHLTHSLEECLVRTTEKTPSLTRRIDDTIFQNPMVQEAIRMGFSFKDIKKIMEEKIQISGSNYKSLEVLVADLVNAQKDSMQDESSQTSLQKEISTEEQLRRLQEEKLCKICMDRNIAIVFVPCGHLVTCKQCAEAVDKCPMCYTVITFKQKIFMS

| SMILES | z-score [1] | z-score [2] | z-score [3] | z-score [4] | z-score [5] | z-score [6] | z-score [7] | z-score [8] | z-score [9] | z-score [10] | z-score [11] | z-score [12] | z-score [13] | composite z-score [14] | z-score [15] | z-score [16] | z-score [17] | z-score [18] | z-score [19] | composite z-score [20] |
| --- | --- | --- | --- | --- | --- | --- | --- | --- | --- | --- | --- | --- | --- | --- | --- | --- | --- | --- | --- | --- |
| COCCOC(=O)N1C(=O)[C@@]2(c3cc(C#CC4=CCCCC4)ccc31)[C@H](c1ccc(O)cc1)N1[C@H](c3ccccc3)[C@H](c3ccccc3)OC(=O)[C@H]1[C@@H]2C(=O)NC[C@H](O)c1ccccc1 | -0.309 | -0.539 | 0.778 | -1.3 | -3.84 | -1.83 | 2.04 (inactive) | -1.08 | -1.06 | -2.06 (inactive) | -1.35 | 0.237 (inactive) | -2.48 (inactive) | -0.495 (inactive) | 1.29 (inactive) | 1.94 (inactive) | -0.396 (inactive) | 0.478 (inactive) | -2.55 | 0.0471 |
| CCOC(=O)C1=C[C@@H](C(C)(C)C)N(S(=O)(=O)c2ccc(C)cc2)[C@H]1c1ccccc1 | -1.42 | -0.396 | -2.27 | -2.95 | -3.35 | 3.49 | -0.243 (inactive) | -0.966 | -0.75 | 1.62 (inactive) | -0.159 | 1.53 (inactive) | -0.562 (inactive) | -0.294 (inactive) | 0.0083 (inactive) | 1.59 (inactive) | 0.128 (inactive) | -0.0515 (inactive) | -1.11 | -0.162 |
| C[C@@]12COC[C@]13C=C(Br)[C@H](C2)[C@@]1(CO1)C3=O | 0.109 | -0.245 | -0.318 | -1.75 | -0.31 | -1.47 | -0.24 (inactive) | 0.253 | -1.12 | -0.557 (inactive) | 0.138 | -1.38 (inactive) | -0.0295 (inactive) | -0.658 (inactive) | -0.259 (inactive) | -0.187 (inactive) | -0.651 (inactive) | -0.534 (inactive) | 0.219 | -0.154 |
| CCOC(=O)C1=CCC(c2ccccc2)N(S(=O)(=O)c2ccc([N+](=O)[O-])cc2)C1 (stereo not given) | -0.482 | -1.19 | -1.07 | -0.259 | 0.0811 | -1.73 | -0.483 (inactive) | 0.602 | -1.37 | 0.217 (inactive) | 0.21 | 1.36 (inactive) | -1.12 (inactive) | 0.243 (inactive) | -0.0196 (inactive) | 0.993 (inactive) | -0.495 (inactive) | 0.0062 (inactive) | -0.927 | -0.113 |
| C=CCNC(=O)[C@H]1[C@@H]2C(=O)O[C@@H](c3ccccc3)[C@@H](c3ccccc3)N2[C@@H](c2ccc(OCCO)cc2)[C@]12C(=O)N(C(=O)OCCOC)c1ccc(C#Cc3ccc(OC)cc3)cc12 | -0.394 | 1.44 | -0.652 | -0.303 | -1.2 | -1.22 | 3.09 (inactive) | -0.904 | -0.529 | 0.0724 (inactive) | -1.14 | 0.583 (inactive) | 0.476 (inactive) | -2.05 (inactive) | 2.11 (inactive) | 2.22 (inactive) | 1.07 (inactive) | 0.941 (inactive) | 0.637 | -0.0344 |
| C=C(COC)C(=O)CC[C@@H](OC(=O)c1cccnc1)c1ccccc1OCCO | -0.0755 | 0.46 | -1.16 | -3.38 | -3.82 | -0.758 | 1.08 (inactive) | -0.67 | -2.43 | 0.1 (inactive) | -0.956 | -0.585 (inactive) | -3.09 (inactive) | -0.4 (inactive) | 0.519 (inactive) | -0.0421 (inactive) | 0.325 (inactive) | 0.206 (inactive) | -3.63 | -0.0663 |
| C=C(CCCC)C(=O)CC[C@H](OC(=O)c1ccccc1-c1ccccc1C(=O)O)c1ccccc1OCCO | 0.305 | 1.1 | -0.669 | -3.38 | -3.85 | -0.309 | 0.954 (inactive) | -0.873 | 0.311 | -0.22 (inactive) | -1.08 | -1.45 (inactive) | -0.976 (inactive) | -0.824 (inactive) | 0.91 (inactive) | -0.0444 (inactive) | 0.506 (inactive) | 0.237 (inactive) | -1.03 | 0.0416 |
| COCCOC(=O)N1C(=O)[C@@]2(c3cc(C#CCC(C(=O)OC)C(=O)OC)ccc31)[C@H](c1ccc(OCCO)cc1)N1[C@H](c3ccccc3)[C@H](c3ccccc3)OC(=O)[C@H]1[C@@H]2C(=O)Nc1nc2ccccc2s1 | 0.705 | 0.694 | 0.278 | -0.518 | -0.312 | -2.91 | 0.578 (inactive) | -1.01 | -1.29 | 0.108 (inactive) | 1.13 | 1.05 (inactive) | 0.814 (inactive) | -1.53 (inactive) | 3.58 (inactive) | 3.24 (inactive) | 1.18 (inactive) | 0.901 (inactive) | -1.15 | 0.0506 |
| COCCCNC(=O)[C@@]1(c2ccc([N+](=O)[O-])cc2)CC(=O)N(CC23CC4CC(CC(C4)C2)C3)[C@@H]1c1ccc(CO)cc1I | -1.28 | -0.64 | -2.75 | -3.75 | -4.35 | 2.16 | -1.23 (inactive) | -1.02 | -1.81 | -2.76 (inactive) | -2.61 | 1.02 (inactive) | -3.15 (inactive) | 1.11 (inactive) | 0.457 (inactive) | 2.43 (inactive) | -0.0284 (inactive) | -0.107 (inactive) | -3.52 | 0.144 |

Reference: PubChem BioAssay
